The whole screen tested about 68,000 compounds, of which about 2,700 (4%) showed an effect of 50% or more. The list comes from a sample in which strong results are over-represented; it also holds similar structures and randomly drawn compounds.
The molecules below were run on Plasmodium berghei (assay: Screen against P. berghei liver stage (PbLuc), transformed with Luciferase, at 2uM). Conditions: tested at 2 uM.
Assay type: functional, HepG2

Row | SMILES | INHIBITION
1 | CS(=O)(=O)NCc1cc(-c2cc(F)cc(F)c2)nc(N2CC[C@H](O)C2)n1 | 4.66%
2 | C1CCC(c2nnc3sc(C4CCOC4)nn23)C1 (stereo unspecified) | 4.12%
3 | CCn1cc(CN2CCC(O)(Cn3ccc4ncccc43)CC2)cn1 | 22.39%
4 | Cn1cncc1C(=O)N1C[C@@H]2CCN(c3cnccn3)C[C@@H]2C1 | 5.44%
5 | N#CCCN(C(=O)CN1CCCC1c1cccs1)c1ccccc1F (stereo unspecified) | -13.06%
6 | Cn1cc(CN2CCOC(c3nccnc3-c3cccc(F)c3)C2)cn1 (stereo unspecified) | 11.74%
7 | O=C1NC2(CCN(Cc3cccnc3)CC2)CC1c1cccnc1 (stereo unspecified) | -22.79%
8 | CC(C)(C)N1CC(C(=O)NCc2noc(Cc3ccccc3)n2)CC1=O (stereo unspecified) | 50.63%
9 | COc1ccnc(NC(Cc2ccccc2)C(N)=O)n1 (stereo unspecified) | 33.9%
10 | Cn1ncc2c1C(COCC1CC1)CN(Cc1nccs1)C2 (stereo unspecified) | -44.9%
11 | CCc1nc(-c2ccc(NC(=O)N3CCCC3)cc2)no1 | -75.24%
12 | CC(C)(C)CNCC1(O)CCCN(Cc2ccccc2F)C1=O (stereo unspecified) | 36.66%
13 | O=C(COC1CCCC1)Nc1ncn(CC(=O)N2CCCCCC2)n1 | 22.29%
14 | CCc1nc(N)nc(N2CCCC3(CCOCC3)C2)c1C | 39.57%
15 | CN(C)c1cc(C(=O)NCC2(c3ccc(F)cc3)CC2)ccn1 | 87.73%
16 | COCCn1cncc1CN1CCCC(C(=O)Cc2ccccc2)C1 (stereo unspecified) | 58.09%
17 | CC(C)N(C)[C@@H]1CCN(c2ncccn2)[C@H]1Cc1ccncc1 | 11.9%
18 | COc1cc(C(C)NCc2c[nH]nc2C)ccc1OCCO (stereo unspecified) | 32.26%
19 | CCC(O)CN1CCN(C(=O)c2cccc3c2OCC(=O)N3)CC1 (stereo unspecified) | -29.24%
20 | CCN1CCCC1CNCc1cc2cc(OC)ccc2[nH]c1=O (stereo unspecified) | 42.49%
21 | Cc1nnc(N2CC[C@@H](OCC3CC3)[C@@H](Cc3ccccc3)C2)s1 | 1.74%
22 | O=C(O)c1nnn(-c2ccc(OC(F)(F)F)cc2)c1-c1ccncc1 | 3.22%

Row | SMILES | INHIBITION
23 | CN(Cc1ccc(Cl)cc1)S(=O)(=O)N(C)Cc1cnn(C)c1 | -2.86%
24 | CN(C)Cc1nnc(C2CCN(c3ncccn3)CC2)n1C1CC1 | -61.17%
25 | COc1ccc(C2=Nn3c(CCN)nnc3-c3ccccc3C2)cc1 | 54.73%
26 | CC(=O)NCCNC(=O)NCCCc1cccc(F)c1 | 31.55%
27 | O=C(CSCC1CC1)N1CCCC2(CCC(=O)N(CC3CC3)C2)C1 (stereo unspecified) | 1.42%
28 | CCc1nc(CN2CCCN(C(=O)c3ccccc3)CC2)cs1 | -10.44%
29 | Cc1cc(C)c2[nH]c(=O)c(CN3CCCC4(C3)CN(C)C(=O)O4)cc2c1 (stereo unspecified) | 15.08%
30 | Cc1noc(CCCC(=O)N2CCCCC2CNS(C)(=O)=O)n1 (stereo unspecified) | 30.58%
31 | O=C(N1CCCC1)N1CCc2onc(COc3cccnc3)c2C1 | 11.79%
32 | COc1ccccc1C(=O)N1CCC(Oc2ccc(C#N)cn2)CC1 | 64.74%
33 | Cc1ccc(C2COCCN2C(=O)c2ccsc2)o1 (stereo unspecified) | 16.01%
34 | Cc1nc(C)n(C2CCCN(C(=O)c3ccc(OC(C)C)nc3)C2)n1 (stereo unspecified) | 3.33%
35 | O=C(NCCOCCO)[C@@]12CNC[C@@H]1CN(C1CCCC1)C2 | 45.82%
36 | Cc1csc(N2CCCN(C(=O)c3c(C)noc3C)CC2)n1 | 24.65%
37 | CN(Cc1ccncc1)C1COC2(CCN(Cc3nccn3C)CC2)C1 (stereo unspecified) | 64.31%
38 | CN(C)c1ncccc1CNC(=O)N1CCCC1c1ccsc1 (stereo unspecified) | 43.93%
39 | Cc1nn(C)cc1Cn1c(=O)c(C)nc2ccccc21 | 21.57%
40 | Cc1nc(=O)c(CC(=O)N2C[C@H]3CC[C@@H](C2)N(CC2CCC2)C3)c[nH]1 | 68.39%
41 | Cn1nc(C(=O)N2CCOCC2)cc1C(=O)Nc1ncc(Cl)cc1Cl | -47.52%
42 | COc1ccccc1C(=O)Nc1cc(CC(C)C)nn1C | 56.02%
43 | O=C1NCCN1C1CCCN(Cc2coc(-c3ccc(F)cc3)n2)C1 (stereo unspecified) | 60.21%
44 | Cc1n[nH]cc1CNC(=O)CCCc1cccs1 | 20.86%

Row | SMILES | INHIBITION
45 | O=C(COc1coc(CN2CCCCC2)cc1=O)Nc1cccc(Cl)c1 | -13.13%
46 | Cc1ccc(S(=O)(=O)NC(=O)CCc2ccccc2)cc1N(C)C | 0.01%
47 | CCOc1ccc(CNC(=O)c2cnc(OC)nc2)cc1 | 58.98%
48 | CCCc1nc(CNc2cccc(C(=O)N3CCCC(O)C3)c2)no1 (stereo unspecified) | 24.55%
49 | CCOCc1cc(CNC2CCCc3c2cnn3CC)ccc1OC (stereo unspecified) | 57.81%
50 | Cc1cccc(NC(=O)N(CCC(F)(F)F)C[C@H](O)CO)c1 | -24.88%
51 | CC(C(=O)NCc1ccc(N2CCNC(=O)C2)cc1)c1cccs1 (stereo unspecified) | -25.44%
52 | CCS(=O)(=O)N1CCC(c2nnc(C(F)(F)F)o2)CC1 | 14.97%
53 | Cc1cc(C)cc(CNCCS(=O)(=O)N2CCOCC2)c1 | -6.33%
54 | COC1CC2(CCN(Cc3ccc4c(c3)OCO4)CC2)C1 | 69.22%
55 | Fc1cccc(N2CCc3ncnc(N4CCOCC4)c3CC2)c1 | -7.49%
56 | O=c1[nH]nc(C2CC2)n1-c1cccc(Cl)c1 | -21.72%
57 | Cc1nc(CNc2ncc(Br)cn2)n[nH]1 | 33.78%
58 | c1cc(-c2noc([C@@H]3CCCN3C3CCC3)n2)cc(N2CCCC2)n1 | 23.81%
59 | CNC(=O)c1cccc(C2CNCCN2C(=O)c2ccn(C)n2)c1 (stereo unspecified) | 24.56%
60 | Cn1cc(N2C(=O)CC[C@@H]3[C@H]2CCN3Cc2nccs2)cn1 | -20.87%
61 | COCCN1CCC2(CCN(c3ncccn3)CC2)C1=O | 0.2%
62 | CC(NC(=O)N(C)Cc1cnn(C)c1)c1nncn1C (stereo unspecified) | 18.63%
63 | CCn1nc(C)c(NC(=O)CN2CCN(C(C)=O)CC2)c1C | 53.77%
64 | CC(C)(C)c1ncc(CNCC2CCCn3ccnc32)s1 (stereo unspecified) | 52.98%
65 | COCC1(CNC(=O)[C@@]23CNC[C@@H]2CN(C2CCCC2)C3)CC1 | 83.98%
66 | CC(C)(C)c1n[nH]c(C2CN(C(=O)c3ccsc3)CCO2)n1 (stereo unspecified) | 31.19%

Row | SMILES | INHIBITION
67 | Cc1ncc(CN2CCOC(c3ccc(-c4ccccc4F)cn3)C2)s1 (stereo unspecified) | 48.08%
68 | CCn1cc(S(=O)(=O)Nc2nc3c(s2)CC(C)CC3)cn1 (stereo unspecified) | 32.56%
69 | O=C1N(CC2CCCCC2)CCCC1(O)CN1CCc2[nH]ncc2C1 (stereo unspecified) | 29.9%
70 | Cc1nc(C2CCCN(C(=O)c3ccc(S(C)(=O)=O)cc3)C2)no1 (stereo unspecified) | -6.56%
71 | CCN(CC)S(=O)(=O)N1CC[C@H](c2ccccc2)[C@H]2NCCCC[C@H]21 | 39.99%
72 | CSc1ncccc1C(=O)Nc1ccc(Cn2ccccc2=O)cc1 | 52.45%
73 | CC(C)c1cccc(-n2cc(O)c(C(N)=O)n2)c1 | 11.9%
74 | Cc1ncc(S(C)(=O)=O)c(N2CCCCCC2)n1 | 2.97%
75 | CN(C)C(=O)N1C[C@H]2CC[C@@H](C1)N(C(=O)c1c(Cl)cccc1Cl)C2 | -42.12%
76 | CC1=CCN(S(=O)(=O)c2cccc(C(=O)N3CCCN(C)CC3)c2)CC1 | 23.17%
77 | Cc1cnc2c(S(=O)(=O)N(C)C3CCS(=O)(=O)C3)cccc2c1 (stereo unspecified) | 47.87%
78 | Cc1ccc(C(=O)N2C[C@H]3CC[C@@H](C2)N(Cc2ccccc2)C3)cn1 | -17.44%
79 | CCOCC(=O)N1CCC(c2nccn2CC2CC2)CC1 | -1.32%
80 | Cc1nc(CN2CCN(C(=O)CCc3ccco3)CC2)cs1 | 60.09%
81 | Cc1cc(C)cc(OCC(=O)N2CCCN(CC(N)=O)CC2)c1 | -28.76%
82 | O=C(CC1CCCC1)N1CCN(c2ccc(-n3cncn3)nn2)CC1 | 59.76%
83 | CC(C)CN1CCCC1c1cc[nH]n1 (stereo unspecified) | 17.29%
84 | O=C(COc1coc(CN2CCCCC2)cc1=O)Nc1ccccc1Cl | -46.67%
85 | COc1ncccc1CN1CCn2c(Cn3cncn3)cnc2C1 | -47.72%
86 | O=C(NCC1CCCN1Cc1ccccc1)NCC1(O)CCC1 (stereo unspecified) | -19.78%
87 | Cc1noc(C)c1-c1cncc(C2CCCN2Cc2cc[nH]n2)n1 (stereo unspecified) | 46.98%
88 | COc1ncccc1CNC(=O)c1csc(Br)c1 | -12.08%

Row | SMILES | INHIBITION
89 | C=C(C)CN(Cc1cccc(O)c1)C1CCC(O)CC1 (stereo unspecified) | 6.55%
90 | Cc1nc(C)c(CN(C)C2CCN(C(=O)OC(C)(C)C)CC2)s1 | 73.62%
91 | Cc1ccc(CN2CCC3(CCC(=O)N3CC(=O)N(C)C)CC2)s1 | 22.71%
92 | CC(O)CN1CCC(CN(C)Cc2ccc(C#N)cc2)CC1 (stereo unspecified) | -3.99%
93 | CC(=O)Nc1ccc(CN2CCCC(c3cc4ncccc4[nH]3)C2)cc1 (stereo unspecified) | 50.68%
94 | NC(=O)C1CCN(CC(=O)N(Cc2ccccc2)Cc2nccs2)CC1 | 26.93%
95 | Cc1nc(C)c(CC(=O)N2C[C@@H](C(=O)O)[C@H](c3ccncc3)C2)s1 | 56.78%
96 | CCOCC1CN(c2ncc(F)cn2)Cc2cn(CC)nc21 (stereo unspecified) | -10.78%
97 | CN1C[C@@H](F)[C@@H](OCc2nc3ccc(C#N)cc3[nH]2)C1 | 52.91%
98 | O=C(O)c1cc(NS(=O)(=O)c2ccccc2F)ccc1N1CCSCC1 | -21.39%
99 | CN(Cc1nc(C2CC2)no1)C(=O)c1cccc(CC2CCNCC2)c1 | -11.41%
100 | O=C(Cc1ccsc1)N1CCN(CCOc2ccccc2)CC1 | 6.17%
101 | COc1cc(COCC2CCN(Cc3cccnc3)CC2)cc(OC)c1 | 20.76%
102 | O=C(COC[C@]12COC[C@H]1CN(C1CCC1)C2)N1CCCC1 | -37.65%
103 | Fc1cccnc1O[C@@H]1CN(Cc2ccco2)[C@@H]2CCCO[C@@H]21 | -8.22%
104 | O=C(NCCNS(=O)(=O)c1cccc(Cl)c1)C1CCCO1 (stereo unspecified) | 1.27%
105 | COc1cccc(CC(=O)N2CCc3ncnc(C)c3CC2)c1 | 19.49%
106 | Cc1cc(N(C)C)nc(C2COCCN2Cc2csc(C)n2)n1 (stereo unspecified) | -27.45%

From ChEMBL document CHEMBL4513216, “Probing the Open Global Health Chemical Diversity Library for Multistage-Active Starting Points for Next-Generation Antimalarials” (ACS Infect Dis, 2020)
